Screens from PubChem BioAssay.
The list is not random: actives were taken first. Their share in the collection is about 2.4%.
D2 ag-1: agonists of human D2 dopamine receptor (beta-arrestin); P14416; AID 624465; DiscoveRx PathHunter D2 beta-arrestin, luminescence, 90 min; 100% = 57 uM dopamine signal; actives 0.084% (n = 360,000); activation, % (concentration not given with the values); in the data active = activation above about 40%; inconclusive = between about 15% and that limit
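Agonist mode: compounds alone added to overnight-plated D2 PathHunter cells for 90 min at 37 C, with 57 uM final dopamine (EC100) defining full response. Beta-arrestin recruitment detected by chemiluminescent reagent, read after 1 h at ambient temperature.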
D2 antag: D2 dopamine receptor (human) antagonism; HEK293 TREx D2 cells, calcium flux, dopamine EC80; actives 2% (n = 340,000); AID 485344; inhibition, % at 10 µM; in the data active = inhibition above about 30%; inactive = below that, where a call was filed; note: 0% is about no effect
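Antagonism is scored as inhibition of an EC80 dopamine-evoked calcium signal in a force-coupled, tetracycline-inducible HEK293 T-REx D2 line, with compound present 180 s before agonist.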
D2 PAM-1: positive allosteric modulators of human D2 dopamine receptor; AID 485347; actives 0.34% (n = 340,000); HEK293 T-REx D2, calcium flux, EC20 dopamine potentiation; potentiation, % at 10 µM;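 active = potentiation over 3 SD above the plate norm, cut at about 30% in these data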; note: 0% is about no effect
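Tetracycline-induced HEK293 T-REx cells force-coupled to calcium signalling expressed D2; compounds were pin-added after a 10 s baseline, read kinetically 180 s, then an EC20 dopamine challenge followed with a further 180 s calcium read.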
D2 PAM-2: human D2 receptor positive allosteric modulation; AID 624464; potentiation, % (concentration not given with the values); P14416; actives 0.23% (n = 360,000); DiscoveRx D2 beta-arrestin cells, luminescence, 90 min; 100% = 57 uM dopamine signal; in the data active = potentiation above about 50%; inconclusive = mostly about 30% to 49%
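PathHunter D2 cells, attached overnight at 37 deg C, received compound in DMSO plus dopamine at EC20 (50 nM final) for 90 min at 37 deg C. Beta-arrestin recruitment was read as luminescence after 1 h with detection reagent at ambient temperature.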
D2 ag-2: activates the human D2 dopamine receptor. activation, % at 2 µM. HEK293 T-REx D2 cells, calcium flux agonist mode. AID 485358. actives 0.53% (n = 340,000). P14416;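 active = activation over 3 SD above normal in the single-dose calcium agonist read, cut at about 30% in these data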; note: 0% is about no effect
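Calcium-flux readout, 1 cycle/sec over 180 s following compound pin transfer, in inducible HEK293 Trex D2 cells (force-coupled); dopamine controls included. Positive calcium responses during this window marked compounds as potential agonists.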
D3 ag: confirmation of human D3 dopamine receptor agonists, beta-arrestin; shares compounds with D2 ag-2; Potency, µM (series often up to 76.9 µM), for inactives: at the top dose activation, actives largely listed as activators; actives 4% (n = 2,300); DiscoveRx D3 beta-arrestin cells, luminescence, 90 min;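 note: potency is the fitted concentration of half-maximal effect; 100% = dopamine control response; nearly all actives have a fitted effect of over 70% in size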
Target sequence (P35462 whole entry, looked up): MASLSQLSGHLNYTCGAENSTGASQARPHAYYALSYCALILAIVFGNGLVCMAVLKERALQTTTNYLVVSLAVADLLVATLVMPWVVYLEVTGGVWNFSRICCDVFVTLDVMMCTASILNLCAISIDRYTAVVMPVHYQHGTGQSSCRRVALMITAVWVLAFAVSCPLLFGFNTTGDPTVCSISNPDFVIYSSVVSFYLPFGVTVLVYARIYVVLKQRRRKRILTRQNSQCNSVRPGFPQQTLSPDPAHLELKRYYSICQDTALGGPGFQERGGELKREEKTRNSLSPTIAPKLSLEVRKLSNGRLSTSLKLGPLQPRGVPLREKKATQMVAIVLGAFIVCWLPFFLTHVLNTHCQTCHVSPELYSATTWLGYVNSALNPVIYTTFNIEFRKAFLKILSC
D2 ag-3: counter-screen for D3 agonists: human D2 dopamine receptor agonism | actives 5.9% (n = 2,300) | Potency, µM (top dose mostly 76.9 µM), for inactives: top-dose activation, actives largely listed as activators | shares compounds with D2 ag-2 | DiscoveRx PathHunter D2 beta-arrestin, luminescence, 90 min; response scale: percent relative to full dopamine signal; note: potency is the fitted concentration of half-maximal effect; % of control where 0% means no effect; nearly all actives have a fitted effect of over 70% in size
* hit, by the source's call. Unless noted, calls come from the whole dose curve; as a rule, active = well fitted activation curve with a large enough effect; inconclusive = small, poorly fitted or top-dose-only effect; inactive = flat fitted curve, though single readings scatter.

How did COc1cccc(N2CCN(Cc3nc(N)nc(N4CCCc5ccccc54)n3)CC2)c1 do in these assays?
D2 ag-1: inconclusive; D2 antag: 58.9*; D2 PAM-1: -24.9; D2 PAM-2: 5.4; D2 ag-2: 55.5*; D3 ag: 27.5%; D2 ag-3: inconclusive

What do the screens show for `CCN(CC)CCCNC(=O)CC1Sc2ccccc2NC1=O` (stereo unspecified)?
D2 ag-1: 0.9; D2 antag: 17.0; D2 PAM-1: -10.4; D2 PAM-2: -4.7; D2 ag-2: 21.9; D3 ag: -12.6%; D2 ag-3: 6.1%

Results for CCOc1ccccc1Nc1nc(-c2cccc(Cl)c2)c2c(n1)-c1ccccc1OC2 ?
D2 PAM-1: -0.4

Results for CCc1ccc(NC(=O)Cn2c(=O)n(CCCC(=O)NCCc3ccc(OC)c(OC)c3)c(=O)c3ccccc32)cc1 ?
D2 PAM-1: -3.7; D2 ag-2: -0.3

How did COc1cc(C(=O)NCc2nc(-c3ccc(Cl)cc3)no2)cc(OC)c1OC do in these assays?
D2 PAM-1: 7.6; D2 ag-2: -0.6

How did Cc1cccc(OCC(O)CN2CCN(c3ccccn3)CC2)c1C (stereo unspecified) do in these assays?
D2 ag-1: inconclusive; D2 antag: 78.2*; D2 PAM-1: -21.2; D2 PAM-2: -21.2; D2 ag-2: 72.1*; D3 ag: 21.2%; D2 ag-3: inconclusive

What do the screens show for `CCNC(=O)C1(C)CCN(Cc2ccc(OC(F)(F)F)cc2)C1` (stereo unspecified)?
D2 ag-1: -1.4; D2 PAM-2: -7.8

Results for CCN(CC)C(=O)c1cccc(NC(=O)CCc2nc3sc4c(c3c(=O)[nH]2)CCCC4)c1 ?
D2 ag-1: 1.3; D2 antag: -11.7; D2 PAM-1: -1.2; D2 PAM-2: -19.2; D2 ag-2: -1.0; D3 ag: -5.4%; D2 ag-3: 7.1%

How did COc1ccccc1CCNC(C)CCc1ccc(O)cc1 (stereo unspecified) do in these assays?
D2 ag-1: 0.5; D2 antag: 2.6; D2 PAM-1: -17.6; D2 PAM-2: -1.7; D2 ag-2: 41.4*; D3 ag: inconclusive; D2 ag-3: 6.2%

How did Cc1ccc(C2=CC(=O)C[C@H](c3ccc(Cl)cc3)C2)cc1 do in these assays?
D2 ag-1: -5.7; D2 antag: -2.2; D2 PAM-1: 8.1; D2 PAM-2: -13.5; D2 ag-2: 1.0

Results for COc1ccccc1N1CCN(C2CCN(C(=O)c3ccc(F)cc3)CC2)CC1 ?
D2 ag-1: -2.6; D2 antag: 25.0; D2 PAM-1: -20.3; D2 PAM-2: -5.3; D2 ag-2: 27.6; D3 ag: -16.8%; D2 ag-3: 2.3%

How did CCOC(=O)[C@@H]1[C@H]2COc3ccc(Br)cc3[C@@H]2N2C(=O)N(c3ccc(Br)cc3)C(=O)[C@]12C do in these assays?
D2 ag-1: -4.3; D2 antag: 9.1; D2 PAM-1: -18.8; D2 PAM-2: -0.7; D2 ag-2: 32.4*; D3 ag: -1.5%; D2 ag-3: 7.3%

Results for COc1ccc(NC(=S)N2CCN(c3ccccn3)CC2)cc1OC ?
D2 ag-1: 2.5; D2 antag: 2.3; D2 PAM-1: -12.6; D2 PAM-2: -0.3; D2 ag-2: 49.4*; D3 ag: -5.3%; D2 ag-3: -2.6%

Results for COc1ccc(-c2c(C#Cc3ccsc3)c3cc(-c4ccc(OC)c(F)c4)ccc3n2C)cc1 ?
D2 ag-1: -4.0; D2 antag: 1.5; D2 PAM-1: 3.6; D2 PAM-2: -7.9; D2 ag-2: 0.7; D3 ag: -1.8%; D2 ag-3: -4.0%

What do the screens show for `O=C(COC(=O)c1cccnc1Cl)c1ccc(Cl)s1`?
D2 ag-1: -8.6; D2 PAM-2: -5.9

Results for COC(=O)c1cc2c(ccn2-c2ccc(F)cc2)n1Cc1ccc(OC)cc1 ?
D2 ag-1: 4.1; D2 antag: 28.3; D2 PAM-1: 2.7; D2 PAM-2: -6.2; D2 ag-2: 4.6; D3 ag: -13.6%; D2 ag-3: inconclusive

How did COc1ccc(-c2[nH]ncc2CN2CCCN(C(=O)c3ccco3)CC2)cc1F do in these assays?
D2 ag-1: 3.5; D2 PAM-1: -18.4; D2 PAM-2: -5.3; D3 ag: -2.1%; D2 ag-3: 4.7%

Results for CC(=O)Nc1ccc(OCC(O)CN2CCN(c3cccc(Cl)c3)CC2)cc1 (stereo unspecified) ?
D2 ag-1: inconclusive; D2 antag: 83.0*; D2 PAM-1: -30.7; D2 PAM-2: 14.4; D2 ag-2: 75.8*; D3 ag: inconclusive; D2 ag-3: inconclusive

How did CC1CN(C)C(C)C/C1=N/Oc1ccccc1[N+](=O)[O-] (stereo unspecified) do in these assays?
D2 ag-1: 6.7; D2 antag: 24.9; D2 PAM-1: -18.5; D2 PAM-2: -10.7; D2 ag-2: 41.5*; D3 ag: 20.2%; D2 ag-3: 18.0%

Results for O=C(c1cccs1)N1CCN(Cc2ccccn2)CC1 ?
D2 ag-1: -0.6; D2 antag: 52.5*; D2 PAM-1: -10.6; D2 PAM-2: -1.0; D2 ag-2: 77.7*; D3 ag: inconclusive; D2 ag-3: inconclusive

Results for Cc1ccc(-n2c(N)cc(=O)nc2SCC(=O)N2CCN(c3ccccc3)CC2)cc1 ?
D2 ag-1: 8.7; D2 antag: 63.6*; D2 PAM-1: -30.0; D2 PAM-2: -21.5; D2 ag-2: 65.6*; D3 ag: -30.0%; D2 ag-3: 8.5%

How did COC(=O)c1ccc(NC(=O)CN2CCN(c3ccccn3)CC2)cc1 do in these assays?
D2 ag-1: 46.3*; D2 antag: 68.5*; D2 PAM-1: -22.1; D2 PAM-2: 13.2; D2 ag-2: 64.2*; D3 ag: -3.3%; D2 ag-3: inconclusive

What do the screens show for `Cc1cc(C)cc(NC(=O)CNS(=O)(=O)c2ccc3nc(C)sc3c2)c1`?
D2 PAM-1: -0.3; D2 ag-2: 0.1

What do the screens show for `CC(C)(C)c1cc(CCC(=O)NNC(=S)NC(=O)c2ccccc2)cc(C(C)(C)C)c1O`?
D2 ag-1: -14.3; D2 PAM-2: -14.7; D3 ag: -0.5%; D2 ag-3: -10.2%

How did CCn1c(=O)cc(SCC(=O)NCCCN2CCC(C)CC2)c2ccccc21 do in these assays?
D2 ag-1: 1.4; D2 antag: -1.2; D2 PAM-1: -17.7; D2 PAM-2: -8.4; D2 ag-2: 0.0

What do the screens show for `COc1cccc(OC)c1OCC(O)CN1CCN(c2ccc(F)cc2)CC1` (stereo unspecified)?
D2 ag-1: 4.2; D2 antag: 73.0*; D2 PAM-1: -30.9; D2 PAM-2: -25.4; D2 ag-2: 55.6*; D3 ag: -10.1%; D2 ag-3: 4.9%
